Each structure is given as a SMILES string. Inconclusive results are not listed. Calls of active or inactive are those of the source. Calls come from the whole dose curve; as a rule, active = well fitted cell-killing curve with a large enough effect; inconclusive = small, poorly fitted or top-dose-only effect, or effect the other way; inactive = no such curve, though single readings can be large or run the other way.

The nature of test [1]: Quantitative High-Throughput drug screen in 47 multiple myeloma cell lines against the NCATS MIPE library collection: FR4_PLB cell viability assay (AID 1918924; note: nearly all actives have a fitted effect of over 35% in size). The method, boiled down:
(§1)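 Relative luminescence from CellTiter-Glo served as the viability signal, referenced to DMSO-treated (100%) and cell-free medium (0%) controls. Treatment lasted 48 hours at 37C with 500 cells per well.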

The nature of test [2]: Quantitative High-Throughput drug screen in 47 multiple myeloma cell lines against the NCATS MIPE library collection: EJM_DSMZ cell viability assay (AID 1918926; note: nearly all actives have a fitted effect of over 30% in size). The method, boiled down: as §1
Test [3] can be described thus: Quantitative High-Throughput drug screen in 47 multiple myeloma cell lines against the NCATS MIPE library collection: AMO1_DSMZ cell viability assay (AID 1918927; note: nearly all actives have a fitted effect of over 30% in size). The method, boiled down: as §1
A short description of test [4]: Quantitative High-Throughput drug screen in 47 multiple myeloma cell lines against the NCATS MIPE library collection: ARP1_JJKsccF8 cell viability assay (AID 1918928; note: nearly all actives have a fitted effect of over 40% in size). Put shortly: (§2)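 Each line was plated at 500 cells/well and treated 48 h with library drugs. Viability came from CellTiter-Glo luminescence relative to DMSO and cell-free medium controls.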
Test [5] in a line: Quantitative High-Throughput drug screen in 47 multiple myeloma cell lines against the NCATS MIPE library collection: ARD_JJKsccE7 cell viability assay (AID 1918929). Put shortly:
as §1

Test [6] can be described thus: Quantitative High-Throughput drug screen in 47 multiple myeloma cell lines against the NCATS MIPE library collection: Karpas620_DSMZ cell viability assay (AID 1918959). Note: nearly all actives have a fitted effect of over 30% in size. Put shortly:
as §1

Test [7] can be described thus: Quantitative High-Throughput drug screen in 47 multiple myeloma cell lines against the NCATS MIPE library collection: KMM1_JCRB cell viability assay (AID 1918960). Note: nearly all actives have a fitted effect of over 30% in size. Put shortly: as §2
Test [8] can be described thus: Quantitative High-Throughput drug screen in 47 multiple myeloma cell lines against the NCATS MIPE library collection: Delta47_JCRB cell viability assay (AID 1918925; note: nearly all actives have a fitted effect of over 45% in size). The method, boiled down:
as §1

Test [9] in a line: Quantitative High-Throughput drug screen in 47 multiple myeloma cell lines against the NCATS MIPE library collection: Karpas417_ECACC cell viability assay (AID 1918961). To be noted: Karpas417 myeloma viability, CellTiter-Glo ATP luminescence, 48 h; viability (% of DMSO): at 45.8 µM (top of the series). The method, boiled down: as §1
Background: Cellular ATP, detected with luciferase, serves as a proxy for viable cell number.
Potency is the fitted concentration of half-maximal effect.

Turning to `O=c1cc(-c2ccc(O)c(O)c2)oc2cc(O)cc(O)c12`, the Potency result in test [1], in test [2], in [3], in [4], in test [5] and in test [6] was “inactive” each time. In addition, in [7], the Potency entry was “inactive”.

Regarding `CNC(=O)c1cc(COc2nnc(Nc3ccc(Cl)cc3)c3ccoc23)ccn1`, the figures for the Potency in [1], in test [3] and in [7] were 26.4 µM (active), 5.26 µM (active) and 9.35 µM (active), respectively. Further, the Potency result in [8] is “inactive”.

`CNC(=O)[C@H](CC1=CN=C2C=CCC=C12)NC(=O)[C@@H](CC(=O)NO)CC(C)C`: the Potency entry in [1] and in test [4] was “inactive” in each case. For the same molecule, the Potency in test [8] was 26.4 µM (active); in [3], 0.0743 µM (active); in test [5], 0.118 µM (active); in test [6], 0.0743 µM (active); in test [7], 0.148 µM (active); in test [9], 0.0209 µM (active).

With `CN(C)c1ccccc1CN1CCCN(Cc2ccccc2N(C)C)C1c1ccncc1`, the Potency was 18.7 µM (active) in test [1], 20.9 µM (active) in [8], 16.6 µM (active) in [3] and 18.7 µM (active) in test [5].

Regarding `CC(NCCc1ccc(O)cc1)C(O)c1ccc(O)cc1` (configuration not stated), the Potency result in test [1], in test [8], in [3], in test [4], in [5] and in test [9] was “inactive” in each case. Besides, the Potency in test [7] was 0.132 µM (active).

With `O=C(Nc1ccccc1)Nc1ccc(-c2ccc(C(=O)[C@H]3CCC[C@H]3C(=O)O)cc2)cc1`, the Potency entry in test [1], in test [8] and in [4] was “inactive” each time. Moreover, the results for the Potency in test [6] and in [7] were 13.2 µM (active) and 7.43 µM (active), respectively.

For `O=C1CCCC(=O)C1C(=O)c1ccc(C(F)(F)F)cc1[N+](=O)[O-]`, the Potency entry in test [1], in [2], in [3], in test [4], in [6] and in [9] was “inactive” throughout. Besides, the Potency in test [5] is 6.62 µM (active).

Regarding `CN(CC=CC#CC(C)(C)C)Cc1cccc2ccccc12`, the Potency entry in test [1], in test [8], in test [3], in test [4], in test [6] and in [7] was “inactive” throughout.

On to `CCCC1OC2C[C@@H]3[C@H]4CCC5=CC(=O)C=C[C@]5(C)[C@H]4C(O)C[C@]3(C)[C@]2(C(=O)CO)O1` (some centres not stated), for which the Potency result in test [1], in [3] and in test [6] was “inactive” each time. Moreover, the Potency in test [2] is 11.8 µM (active); in test [4], 0.469 µM (active); in [5], 0.0118 µM (active).

Take `C[C@H]1[C@H](O)O[C@@H]2O[C@@]3(C)CC[C@@H]4[C@H](C)CC[C@@H]1[C@@]24OO3`: the Potency in test [1] was 6.62 µM (active); in test [8], 5.9 µM (active); in [4], 1.66 µM (active); in test [5] it was 4.18 µM (active); in test [6], 5.26 µM (active); in test [9] it was 2.09 µM (active).

As to `O=C(O)C1=CO[C@@H](O[C@@H]2O[C@H](CO)[C@H](O)[C@H](O)[C@H]2O)[C@@H]2C(CO)=CC[C@H]12`, the Potency entry in test [1], in [3], in [4], in [5] and in test [9] was “inactive” in each case. In addition, the Potency in [2] was 5.9 µM (active).

In the case of `Cc1ccc(NC(=O)c2ccc(CN3CCN(C)CC3)cc2)cc1Nc1nc(-c2cccnc2)cs1`, the Potency in [1] was 20.9 µM (active); in test [8], 6.62 µM (active); in test [3] it was 18.7 µM (active); in [4], 23.5 µM (active); in [5], 23.5 µM (active); in test [7], 16.6 µM (active).

For `Nc1ncnc2c1c(-c1cccc(OCc3ccccc3)c1)cn2C1CC(CN2CCC2)C1` (configuration not stated), the Potency was 16.6 µM (active) in test [1]; 0.372 µM (active) in test [8]; 14.8 µM (active) in test [3]; 2.96 µM (active) in test [5]; 2.96 µM (active) in [6]; 0.372 µM (active) in [7].

`COC1CCC(C(=O)c2ccc3nc4c(cc3c2)CCCO4)CC1` (configuration not stated): the Potency in [1] was 26.4 µM (active); in [8], 16.6 µM (active); in test [3], 18.7 µM (active); in [4], 23.5 µM (active); in test [6] it was 16.6 µM (active).

As for `CCC=CC[C@H]1C(=O)CC[C@@H]1CC(=O)OC`, the Potency result in [1], in test [2], in test [3], in test [4], in test [5] and in test [6] was “inactive” in each case. Further, the Potency entry in [7] and in test [9] was “inactive” throughout.

Regarding `O=C1NC(=O)C(=Cc2ccc(-c3ccc(F)cc3O)o2)S1`, the Potency entry in test [1] and in [6] was “inactive” each time. The results for the Potency in [8] and in [3] were 0.418 µM (active) and 3.32 µM (active), respectively.

With `O=C(c1ccc(F)c(F)c1Nc1ccc(I)cc1F)N1CC(O)([C@H]2CCCCN2)C1`, the Potency was 20.9 µM (active) in test [1]; 20.9 µM (active) in [8]; 3.32 µM (active) in test [3]; 10.5 µM (active) in test [5]; 0.105 µM (active) in [6]; 11.8 µM (active) in [7].

With `COc1ccc2nc3cc(Cl)ccc3c(Nc3cc(CN4CCCC4)c(O)c(CN4CCCC4)c3)c2n1`, the values for the Potency in test [1], in test [8] and in [4] were 23.5 µM (active), 16.6 µM (active) and 29.6 µM (active), respectively.

Regarding `CCCCCCOC(=O)N=C(N)c1ccc(NCc2nc3cc(C(=O)N(CCC(=O)OCC)c4ccccn4)ccc3n2C)cc1`, the Potency in test [1] is 23.5 µM (active); in [8] it was 16.6 µM (active); in [5], 14.8 µM (active); in test [6] it was 7.43 µM (active); in test [7], 16.6 µM (active).

As for `O=C(O)c1nc(=O)[nH]c(=O)[nH]1`, the Potency result in test [1], in test [2], in [3], in test [4], in test [5] and in test [6] was “inactive” each time. Also, the Potency entry in [7] was “inactive”.

As to `CC(C)c1onc(-c2c(Cl)cccc2Cl)c1COc1ccc(C=Cc2cccc(C(=O)O)c2)c(Cl)c1`, the Potency result in [1], in test [2], in test [3], in test [4], in [6] and in [7] was “inactive” throughout.

(Values after PubChem BioAssay (NCATS).)
